A number with no mark means an inactive call. Results filed as inconclusive are left out. Entries that show only a call come without a potency. Calls of active or inactive are those of the source. Unless noted, the call rests on the fitted dose curve; in most records, active means well fitted curve in the direction sought with a large enough effect in the repeat runs; inconclusive means weak or mixed curves; inactive means no such curve, though single readings can be large; an effect the other way counts as inactive or inconclusive.
Columns and labels:
[1] = qHTS assay for small molecules that induce genotoxicity in human embryonic kidney cells expressing luciferase-tagged ATAD5 (AID 651632); further: nearly all actives have a fitted effect of over 15% in size; further: potency means the concentration at half of the fitted maximal effect
Summary of the method: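 Reporter cells (HEK293T) express luciferase-tagged ATAD5, a protein that accumulates after DNA damage. Treat 16 hr at 37C/5% CO2, add Amplite, wait 30 min at RT, and read luminescence.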

[2] = qHTS assay for small molecule disruptors of the mitochondrial membrane potential - cell viability (AID 720634; calls by dose curve;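 further: human HepG2 liver cancer cells; nearly all actives have a fitted effect of over 20% in size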)
Summary of the method: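 Measuring cytotoxicity alongside mitochondrial potential, the screen quantified ATP by luminescence in HepG2 cells after 1 hr compound incubation and a 30 min room-temperature CellTiter-Glo step.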

[3] = qHTS assay for small molecule disruptors of the mitochondrial membrane potential (AID 720635); further: potency means the concentration at half of the fitted maximal effect
Summary of the method: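 HepG2 cells exposed to compound 1 hr at 37C, then Mito-MPS dye 30 min. Ratio read of aggregate (540/590 nm) versus monomer (490/535 nm) fluorescence.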

[4] = qHTS assay to test for compound auto fluorescence at 590 nm (red) in HepG2 cells (AID 720674)
Summary of the method: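 Fluorescence at 590 nm emission following 540 nm excitation was recorded from HepG2 wells one hour after compound transfer, with DMSO-only wells as vehicle and Rose Bengal sodium equivalency as the scale.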

[5] = qHTS assay to test for compound auto fluorescence at 535 nm (green) in HepG2 cells (AID 720675)
[6] = qHTS assay to test for compound auto fluorescence at 590 nm (red) in HEK293 cells (AID 720679)
Summary of the method: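 Red autofluorescence, HEK293 cells: 2,000 cells/well; attach 4-5 hr 37C; add 23 nL cpd or DMSO; incubate o/n 37C 5% CO2; read Ex540/Em590; Rose Bengal sodium reference.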

[7] = qHTS assay to test for compound auto fluorescence at 460 nm (blue) in HEK293 cell free culture (AID 720681)
Summary of the method: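 Compounds were added to cell-free DMEM with 10% FBS and fluorescence read directly. The blue channel used 405 nm excitation and 460 nm emission, with triamterene as the reference fluorophore.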

[8] = qHTS assay to test for compound auto fluorescence at 535 nm (green) in HEK293 cell free culture (AID 720682)
Summary of the method: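 Read-out: 485/535 nm fluorescence intensity, calibrated against fluorescein. Medium only (DMEM + 10% FBS, no cells); test compound or DMSO vehicle added by pintool before plate reading.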

[9] = qHTS assay to test for compound auto fluorescence at 590 nm (red) in HEK293 cell free culture (AID 720683)
Summary of the method: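 Cell-free wells of DMEM with 10% FBS received compound, and intrinsic fluorescence was read at excitation/emission 540/590 nm. Values expressed as equivalence to Rose Bengal sodium.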

[10] = qHTS assay to test for compound auto fluorescence at 590 nm (red) in HepG2 cell free culture (AID 720684)
Summary of the method: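 Compound was pinned into wells holding MEM with 10% FBS and no cells, and red fluorescence was read at Ex/Em 540/590 nm. Signal is expressed as auto fluorescence equivalency relative to Rose Bengal sodium.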

[11] = qHTS assay to test for compound auto fluorescence at 460 nm (blue) in HepG2 cell free culture (AID 720685)
Summary of the method: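 Compound (23 nL) or DMSO pinned into cell-free MEM with 10% FBS; blue fluorescence read at 405/460 nm excitation/emission, expressed as auto-fluorescence equivalency to triamterene.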

[12] = qHTS assay to test for compound auto fluorescence at 535 nm (green) in HepG2 cell free culture (AID 720686)
[13] = qHTS assay to test for compound auto fluorescence at 460 nm (blue) in HepG2 cells (AID 720687)
Summary of the method: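 HepG2 cells in MEM with 10% FBS, attached overnight at 37 C, were exposed to compound or DMSO for 1 hr at 37 C, 5% CO2. Blue fluorescence was read at 405/460 nm, with triamterene as reference fluorophore.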

[14] = molecular target: Glucocorticoid receptor (Homo sapiens) (UniProt P04150); assay: qHTS assay to identify small molecule agonists of the glucocorticoid receptor (GR) signaling pathway (AID 720691; active means well fitted activation curve with a large enough effect in the signal ratio in the repeat runs, not every such curve was filed as active; the % refers to the signal ratio); details: GR-bla HeLa, beta-lactamase reporter ratio, 18 h; activation: at 62.4 µM (top of the series)
Glucocorticoid receptor (Homo sapiens), sequence (P04150 whole entry, looked up): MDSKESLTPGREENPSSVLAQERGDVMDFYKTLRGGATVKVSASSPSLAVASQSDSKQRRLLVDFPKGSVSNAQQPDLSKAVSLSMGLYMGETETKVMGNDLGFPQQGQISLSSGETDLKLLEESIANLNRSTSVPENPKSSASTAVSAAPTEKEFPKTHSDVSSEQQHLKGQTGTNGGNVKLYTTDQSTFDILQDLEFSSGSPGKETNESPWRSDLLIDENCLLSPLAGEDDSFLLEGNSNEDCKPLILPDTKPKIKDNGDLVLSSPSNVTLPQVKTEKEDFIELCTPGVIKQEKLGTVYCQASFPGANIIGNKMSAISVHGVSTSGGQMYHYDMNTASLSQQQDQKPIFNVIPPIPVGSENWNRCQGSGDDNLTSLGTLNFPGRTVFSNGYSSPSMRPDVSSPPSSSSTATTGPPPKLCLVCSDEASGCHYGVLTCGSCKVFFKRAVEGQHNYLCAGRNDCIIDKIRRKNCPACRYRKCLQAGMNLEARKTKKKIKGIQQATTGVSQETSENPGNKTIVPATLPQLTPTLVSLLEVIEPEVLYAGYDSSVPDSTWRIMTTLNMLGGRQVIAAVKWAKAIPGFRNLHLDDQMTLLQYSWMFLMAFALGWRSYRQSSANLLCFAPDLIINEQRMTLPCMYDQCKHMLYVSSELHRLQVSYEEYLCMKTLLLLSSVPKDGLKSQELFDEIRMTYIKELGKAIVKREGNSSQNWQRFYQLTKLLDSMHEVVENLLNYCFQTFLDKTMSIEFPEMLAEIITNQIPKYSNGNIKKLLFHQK
Summary of the method: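 Reporter read-out: fluorescence intensity following 2 h room-temperature LiveBLAzer B/G FRET substrate loading. Prior step: GR-bla HeLa cells held 4 h, then treated 18 h at 37 C.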

[15] = molecular target: Glucocorticoid receptor (Homo sapiens) (UniProt P04150); assay: qHTS assay to identify small molecule antagonists of the glucocorticoid receptor (GR) signaling pathway (AID 720692; active means well fitted inhibition curve with a large enough effect in the signal ratio in the repeat runs, not every such curve was filed as active; the % refers to the signal ratio; further: potency means the concentration at half of the fitted maximal effect)
Summary of the method: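 Dexamethasone (5 nM final) stimulated a stably integrated GRE-beta-lactamase reporter in HeLa cells during 18 h co-incubation with compounds; signal was quantified as fluorescence intensity of B/G FRET substrate after 2 h.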

[16] = qHTS assay for small molecule agonists of the p53 signaling pathway - cell viability (AID 651633; calls by dose curve; further: nearly all actives have a fitted effect of over 30% in size; further: potency means the concentration at half of the fitted maximal effect)
Summary of the method: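 p53RE-bla cells were treated with compound for 16 hours at 37 C. Cytotoxicity was then measured as CellTiter-Glo luminescence after 30 min at room temperature.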

[17] = qHTS assay for small molecules that induce genotoxicity in human embryonic kidney cells expressing luciferase-tagged ATAD5 - cell viability (AID 651634; calls by dose curve; further: nearly all actives have a fitted effect of over 25% in size; further: potency means the concentration at half of the fitted maximal effect)
Summary of the method: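 Seeding of 2,000 HEK293T ATAD5-luciferase cells per well preceded pin-tool compound transfer. Plates sat 15.5 hr at 37C under 5% CO2, then fluorescence was read after 30 min with CellTiter-Fluor.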

[18] = qHTS assay to test for compound auto fluorescence at 460 nm (blue) in HEK293 cells (AID 720678)
Summary of the method: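 Intrinsic compound fluorescence is recorded in live HEK293 cultures after overnight incubation at 37C, 5% CO2, using excitation 405 nm and emission 460 nm. Values are referenced to triamterene.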

[19] = qHTS assay to test for compound auto fluorescence at 535 nm (green) in HEK293 cells (AID 720680)

| SMILES | Potency [1] | Potency [2] | Potency [3] | Potency [4] | Potency [5] | Potency [6] | Potency [7] | Potency [8] | Potency [9] | Potency [10] | Potency [11] | Potency [12] | Potency [13] | Potency [14] | Potency [15] | Potency [16] | Potency [17] | Potency [18] | Potency [19] |
| --- | --- | --- | --- | --- | --- | --- | --- | --- | --- | --- | --- | --- | --- | --- | --- | --- | --- | --- | --- |
| COC(=O)[C@]1(C)CCC[C@@]2(C)[C@H]1CC=C1C=C(C(C)C)CC[C@@H]12 | inactive | inactive | 54.5 µM (active) | inactive | inactive | inactive | inactive | inactive | inactive | inactive | inactive | inactive | inactive | inactive | inactive | – | – | – | – |
| Cc1cc2c(C(C)C)c(O)c(O)c(C=O)c2c(O)c1-c1c(C)cc2c(C(C)C)c(O)c(O)c(C=O)c2c1O | – | inactive | 11.9 µM (active) | inactive | – | inactive | inactive | inactive | inactive | inactive | inactive | inactive | inactive | – | – | 8.41 µM (active) | 13.3 µM (active) | inactive | inactive |
| O=C(Oc1ccccc1)c1cccc(C(=O)Oc2ccccc2)c1 | 3.86 µM (active) | – | 32.3 µM (active) | inactive | inactive | inactive | inactive | – | inactive | inactive | inactive | inactive | inactive | inactive | – | – | inactive | – | – |
| SCCCCCCCCS | – | inactive | – | inactive | inactive | inactive | – | inactive | inactive | inactive | inactive | inactive | inactive | – | – | inactive | – | inactive | inactive |
| Oc1ccc(-c2ccc(O)cc2)cc1 | – | inactive | 43.5 µM (active) | inactive | – | inactive | inactive | inactive | inactive | inactive | inactive | inactive | inactive | inactive | – | – | inactive | inactive | inactive |
| NC(=O)c1nc(-c2cccc(-c3cc(F)ccc3OCC(F)(F)C(F)(F)F)c2)n[nH]1 | inactive | – | 9.69 µM (active) | inactive | – | inactive | inactive | – | inactive | inactive | inactive | inactive | inactive | – | – | – | – | inactive | inactive |
| N#CSCSc1nc2ccccc2s1 | – | inactive | 30.6 µM (active) | inactive | inactive | inactive | inactive | inactive | inactive | inactive | inactive | inactive | inactive | – | 24.5 µM (active) | 21.7 µM (active) | inactive | inactive | inactive |
| c1cc(OCC2CO2)cc(OCC2CO2)c1 (stereo not drawn) | inactive | inactive | – | inactive | – | inactive | inactive | inactive | inactive | inactive | inactive | inactive | inactive | inactive | – | – | – | inactive | inactive |
| CN(C)c1ccc(N=Nc2ccccc2C(=O)O)cc1 | – | inactive | – | inactive | inactive | inactive | inactive | inactive | inactive | inactive | inactive | inactive | inactive | inactive | – | – | 54.5 µM (active) | inactive | inactive |
| CC(=O)OC(OC(C)=O)c1ccc([N+](=O)[O-])o1 | – | – | 31.2 µM (active) | inactive | inactive | inactive | inactive | inactive | inactive | inactive | inactive | inactive | inactive | – | 55.9 µM (active) | – | 62.2 µM (active) | inactive | – |
| CN1[C@@H]2CC[C@H]1CC(OC(=O)C(CO)c1ccccc1)C2 (stereo partly drawn) | – | inactive | inactive | inactive | inactive | inactive | inactive | inactive | inactive | inactive | inactive | inactive | inactive | inactive | inactive | – | – | inactive | inactive |
| Cc1cc(Nc2ccc(O)cc2)ccc1N | – | – | 6.82 µM (active) | inactive | – | inactive | inactive | inactive | inactive | inactive | inactive | inactive | inactive | – | – | inactive | 27.2 µM (active) | inactive | inactive |
| NC(=O)C(=O)N/N=C/c1ccc([N+](=O)[O-])o1 | inactive | – | – | inactive | – | inactive | inactive | inactive | inactive | inactive | inactive | inactive | inactive | inactive | inactive | – | inactive | inactive | – |
| CC1=C(/C=C/C(C)=C/C=C/C(C)=C\C=O)C(C)(C)CCC1 | – | inactive | 57.9 µM (active) | inactive | – | inactive | inactive | inactive | inactive | inactive | inactive | inactive | inactive | – | – | – | – | – | inactive |
| CNCC[C@H](Oc1cccc2ccccc12)c1cccs1 | – | inactive | 13.3 µM (active) | inactive | inactive | inactive | inactive | inactive | inactive | inactive | inactive | inactive | inactive | inactive | – | – | – | – | inactive |

Source: PubChem BioAssay (Tox21)
